Source: PubChem BioAssay (Sanford-Burnham Center for Chemical Genomics)
HIF-2a block = inhibitors of HIF-2a; 786-0 RCC cells HIF-2a reporter, luciferase luminescence, overnight; inhibition, % at 18.8 µM; 360,000 tested, 0.72% active;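 active = inhibition of the luminescence signal of 40% or more relative to plate controls, in a single-dose primary screen at 18.75 µM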
Peg3 promoter = Peg3 promoter activity inhibition. 360,000 tested, 1.7% active. inhibition, % at 20 µM. AID 588405. HeLa PEG-Prom luciferase reporter, luminescence, overnight;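 active = inhibition of at least 50% at 20 µM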
TWEAK-Fn14 inh = blocks TWEAK-Fn14 interaction in a reporter cell assay. 360,000 tested, 2% active. TWEAK-stimulated Fn14 reporter cells, luciferase luminescence, 8 h. inhibition, % at 10 µM; in the data active = inhibition above about 50%
CF NFkB block = blocks PAF-induced NF-kB reporter in cystic fibrosis cells | KKLEB NF-kB-GFP reporter, GFP fluorescence overnight | inhibition, % at 5 µM | 360,000 tested, 0.86% active | AID 588850;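 active = at least 50% inhibition at 5 µM, scaled per plate between neutral and stimulator controls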;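 note: PAF is a Pseudomonas aeruginosa culture filtrate used as stimulus; plate controls were PAF-stimulated DMSO wells for no effect and unstimulated DMSO wells for full effect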
TROY signal inh = TROY signaling inhibition. Q293 LMP1-TROYcd NF-kB luciferase reporter, 4 h. inhibition, % at 10 µM. 360,000 tested, 0.98% active. AID 1347056;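 active = compounds whose plate-normalised and pattern-corrected inhibition of the luciferase reporter signal at the single screening dose is 50% or more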
KKLEB cytotox = reduces viability of KKLEB cystic fibrosis airway cells; KKLEB CF airway cells viability, ATPlite luminescence, overnight; hits give low values; cells stimulated with P. aeruginosa culture filtrate; activity change (cytotoxicity), % at 5 µM; 360,000 tested, 0.36% active;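 active = corrected activity change at or below -50% at 5 µM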
Numbers without * were called inactive; . = no result given. A selection: hits, their analogues and other compounds. The true share with any hit is near 4%.

SMILES	HIF-2a block	Peg3 promoter	TWEAK-Fn14 inh	CF NFkB block	TROY signal inh	KKLEB cytotox
CC(=O)c1ccc(OCCCC(=O)Nc2ccc(C)c(S(=O)(=O)N3CCCCC3)c2)cc1	11	11	51*	0	36	13
O=C(Nc1ccc2c(c1)OCCO2)c1coc2ccccc2c1=O	17	3	87*	25	85*	4
CN[C@@H](C)C(=O)NC[C@H]1O[C@@H](n2cnc3c(N)ncnc32)[C@H](O)[C@@H]1O	7	-5	-20	2	-16	8
O=C(Nc1ccccc1F)N(CCCN1CCOCC1)Cc1cc2cc3c(cc2[nH]c1=O)OCCO3	10	27	14	-2	58*	0
Cc1cc(=O)oc2c3c(cc(OCC(=O)NC(C)C)c12)OC(C)(C)CC3	5	14	-23	-1	10	-3
Cc1cc(C)c2nc(N3CCCC(C(=O)NCCCN4CCOCC4)C3)sc2c1 (centres undefined)	-92	-160	2	4	-54	-8
COc1cc(-c2csc(N3CCOCC3)n2)cc(OC)c1OC	-1	-9	-7	6	-15	-3
O=C(Nc1ccccc1)c1ccc(F)c(S(=O)(=O)N2CCOCC2)c1	-16	1	1	-5	-5	-1
CC1CN(C(=O)CNC(=O)COc2ccccc2)CC(C)O1 (centres undefined)	7	0	11	-1	0	-32
COc1ccc(NC(=O)C(C)Sc2nnc(C3CC3)n2C2CC2)cc1 (centres undefined)	5	-1	-8	1	5	3
COc1ccccc1-n1cnc2cc(NCc3ccccn3)ccc21	-122	-49	52*	9	56*	-7
COc1ccc(NC(=O)CN(C)C(=O)/C=C/c2ccc(S(=O)(=O)N3CCCCCC3)cc2)cc1	14	52*	-13	26	-7	-17
C#CCNCCS(=O)(=O)N(Cc1ccc(Br)cc1)[C@@H](CC(C)C)C(=O)O	0	-5	3	14	-11	-1
O=C(NC1CCCCC1)C(c1ccncc1)N(Cc1ccc(F)cc1)C(=O)c1ccccn1 (centres undefined)	18	9	5	-17	-18	17
Cn1cc(/C=C/c2cc[n+](C)cc2)c2cc(Cl)ccc21	18	51*	-2	-54	3	-5
CCOc1ccc(CNC(=O)Cn2nc(C)c3c(C)n(-c4ccc(C)cc4)nc3c2=O)cc1	3	0	1	-21	9	-7
CN1CCc2c(sc(/N=C/c3cc(Cl)ccc3O)c2C#N)C1	-250	-337	65*	13	74*	3
O=C(NCCOc1ccccc1)C1C(=O)Nc2ccccc2C(=O)N1C1CCCCC1 (centres undefined)	9	.	.	.	.	.
Cc1ccc(Oc2cc([N+](=O)[O-])cc3c2C(=O)Nc2ccccc2O3)cc1	-10	-10	56*	19	6	-11
COc1cc(Br)cc(/C=C/c2ccc3cccc(O)c3n2)c1O	-91	2	-3	-13	-31	9
CCC1CCC2(CC1)NC(=O)N(CC(=O)Nc1ccc(OC)c(Cl)c1)C2=O (centres undefined)	13	-4	-26	5	-16	-15
COc1ccc(S(=O)(=O)NCc2cc(=O)n(C)c(=O)n2C)cc1C	3	12	6	-12	17	-3
c1ccc(N2CCN(c3ncnc4scc(-c5cccs5)c34)CC2)cc1	8	36	64*	27	31	0
COc1ccc(CCNC(=O)CCC(=O)N2CC(C)Oc3ccccc32)cc1OC (centres undefined)	1	6	-3	-13	12	-6
O=C1c2cccc3cccc(c23)C(=O)N1CCO	-5	-9	-14	-21	-20	3
SMILES	HIF-2a block	Peg3 promoter	TWEAK-Fn14 inh	CF NFkB block	TROY signal inh	KKLEB cytotox
O=C(NCC1CCCCC1)C1(CC2CC(c3cccc(Br)c3)=NO2)CCNCC1 (centres undefined)	-30	99*	-45	2	-14	-9
O=C(CSc1cccc[n+]1[O-])NN(c1ccccc1)c1ccccc1	-35	-26	83*	-10	-28	3
O=c1cc(-c2ccccc2)oc2ccc(Cl)cc12	-270	-281	1	-60	-65	-2
CCCSc1nsc(NC(=O)C(c2ccccc2)c2ccccc2)n1	20	23	11	26	55*	-4
O=C(NNC(=O)c1cc(-c2cccnc2)nc2ccccc12)Nc1ccc(Cl)cc1	-186	-79	13	-15	52*	2
Cc1cccc(C)c1-n1nnnc1C1(C)CCC(=O)N1C1CCN(Cc2ccccc2)CC1 (centres undefined)	6	.	17	.	6	.
CC(C)c1[nH]nc2c1C(c1cccnc1)C(C#N)=C(N)O2 (centres undefined)	-1	6	60*	13	13	-18
O=C(Nc1ccccc1)C1=C[C@H](C2CCCCC2)C[C@H](OCc2ccc(CO)cc2)O1	-86	-18	39	2	66*	-18
O=C(O)C1=CCC(c2ccc(Cl)c(Cl)c2)N(S(=O)(=O)c2ccc(F)cc2)C1c1cccc(F)c1 (centres undefined)	13	.	.	.	.	.
CCN(CC)c1ccc2cc(-c3nc4ccccc4[nH]3)c(=O)oc2c1	-148	70*	88*	-163	73*	-90*
CCCN(C(=O)COc1ccc(C(C)=O)cc1OC)C1CCS(=O)(=O)C1 (centres undefined)	2	5	4	-14	-6	2
O=C1CCC/C1=c1\s/c(=C/c2cccnc2)c(=O)n1-c1ccccc1	5	-1	38	37	15	-17
CS(=O)(=O)c1ccc2nc(NC(=O)CCNC(=O)c3ccc(Cl)cc3)sc2c1	-78	-129	2	19	-33	-4
Cc1ccc(-c2nc(Nc3ccc(O)cc3)c3ccccc3n2)cc1	-143	59*	22	-21	-32	-1
COc1cccc(-n2c(SCC(=O)N3CCc4ccccc43)nnc2-c2c[nH]c3ccccc23)c1	4	101*	-42	60*	-8	-58*
CC(=O)c1c(C)[nH]c(C(=O)COc2ccc3ccc(=O)oc3c2)c1C	-1	68*	0	-28	5	-2
COc1ccc(-c2n(Cc3ccccc3)c3ccccc3[n+]2Cc2ccccc2)cc1	19	48	38	48	50*	-32
COc1cccc(/C=C2/SC(=S)N(CCCC(=O)Nc3ccc(O)cc3)C2=O)c1	20	99*	15	21	1	-16
COc1cc(/C=C2/CC/C(=C/c3ccc(O)c(OC)c3)C2=O)ccc1O	-19	-34	29	44	15	-23
COC(=O)c1cc(=O)n(Cc2ccc(OC)cc2)c(=NCc2ccc(OC)cc2)s1	15	12	-6	3	14	2
Cc1ccc([C@H]2N[C@]3(CCCN(Cc4ccc(F)cc4)C3=O)[C@H]3C(=O)N(C)C(=O)[C@@H]23)cc1	-9	19	-7	-16	-3	-1
